Source: PubChem BioAssay (NCATS)
Results filed as inconclusive are left out. Calls of active or inactive are those of the source. Unless noted, the call rests on the fitted dose curve.

Molecular target: Cytochrome P450 3A4 (Homo sapiens) (UniProt P08684)
Assay: qHTS Assay for Inhibitors and Substrates of Cytochrome P450 3A4 (AID 884; active means well fitted curve in the direction sought with a large enough effect; an effect the other way counts as inactive or inconclusive; further: nearly all actives have a fitted effect of over 50% in size; further: potency means the concentration at half of the fitted maximal effect; on activity change, negative = inhibition: on the % scale 0 is the no-effect control and ±100 the full control effect)
Details: recombinant CYP3A4, Luciferin-PPXE luminescence; series mostly up to 57.1 µM; activity change, negative = inhibition: at the top concentration
How it was run: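 20 nM human CYP3A4 with 25 uM Luciferin-PPXE (at KM) in 200 mM KPO4, preincubated 10 min with compound; NADPH regeneration started a 60 min RT reaction. Luciferin detected by luminescence, normalized to 57 uM ketoconazole as full inhibition.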

Cytochrome P450 3A4 (Homo sapiens), sequence (P08684 whole entry, looked up): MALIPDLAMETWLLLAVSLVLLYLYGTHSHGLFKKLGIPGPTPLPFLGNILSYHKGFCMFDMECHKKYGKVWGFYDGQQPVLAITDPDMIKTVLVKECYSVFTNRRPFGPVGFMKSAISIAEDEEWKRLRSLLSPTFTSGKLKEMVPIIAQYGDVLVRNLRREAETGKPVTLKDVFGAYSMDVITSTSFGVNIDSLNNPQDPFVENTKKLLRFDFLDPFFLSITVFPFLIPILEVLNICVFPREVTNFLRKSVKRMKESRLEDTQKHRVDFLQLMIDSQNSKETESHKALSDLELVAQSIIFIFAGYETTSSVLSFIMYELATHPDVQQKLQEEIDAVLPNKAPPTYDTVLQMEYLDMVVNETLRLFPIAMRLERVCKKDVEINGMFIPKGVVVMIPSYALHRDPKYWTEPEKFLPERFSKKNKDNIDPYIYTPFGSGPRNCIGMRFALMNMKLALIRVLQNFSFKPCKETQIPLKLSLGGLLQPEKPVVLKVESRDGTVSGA

Potency, active:
Cc1ccccc1-c1nccc(NCc2cccs2)n1 2 µM
FC(F)(F)c1ccccc1-c1nc(NCCN2CCOCC2)c2ccccc2n1 7.94 µM
CS(=O)(=O)Nc1cccc(-c2ccc3ncnc(NC4CC4)c3c2)c1 6.31 µM
Cc1ccccc1-c1ccc2ncnc(NC3CC3)c2c1 3.16 µM
c1cncc(CNc2ncncc2-c2cccnc2)c1 2 µM
FC(F)(F)c1ccccc1-c1nc(NCc2cccs2)c2ccccc2n1 3.98 µM
c1csc(CNc2ncnc3ccc(-c4ccoc4)cc23)c1 7.94 µM
COc1ccccc1CCn1c(=O)c(-c2cccc(F)c2)nc2cncnc21 3.16 µM

Activity change, negative = inhibition, inactive:
CN1CCN(c2ncc3nc(-c4ccc(F)cc4)c(=O)n(Cc4cccs4)c3n2)CC1 32.5%

Molecular target: Cytochrome P450 3A4 (Homo sapiens) (UniProt P08684)
Assay: qHTS Assay for Activators of Cytochrome P450 3A4 (AID 885; active means well fitted curve in the direction sought with a large enough effect; an effect the other way counts as inactive or inconclusive; further: nearly all actives have a fitted effect of over 65% in size)
Details: recombinant CYP3A4, Luciferin-PPXE luminescence, 60 min; series mostly up to 57.1 µM; activity change, positive = activation: at the top concentration
How it was run: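 Steps: enzyme/substrate mix dispensed; compound added, 10 min RT; NADPH regeneration solution added, 60 min RT; luciferin detection buffer stops reaction; 20 min later luminescence measured.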

Activity change, positive = activation, inactive:
Cc1ccccc1-c1nccc(NCc2cccs2)n1 -112%
FC(F)(F)c1ccccc1-c1nc(NCCN2CCOCC2)c2ccccc2n1 -91.9%
Cn1c(=O)c(-c2cccs2)nc2cnc(N3CCNCC3)nc21 -53.5%
CS(=O)(=O)Nc1cccc(-c2ccc3ncnc(NC4CC4)c3c2)c1 -63.7%
CN1CCN(c2ncc3nc(CCc4ccccc4)c(=O)n(C4CC4)c3n2)CC1 -42.7%
Cc1ccccc1-c1ccc2ncnc(NC3CC3)c2c1 -96.4%
c1cncc(CNc2ncncc2-c2cccnc2)c1 -98%
FC(F)(F)c1ccccc1-c1nc(NCc2cccs2)c2ccccc2n1 -74.8%
COc1ccc(Oc2ncc3nc(-c4cn(C)c5ccccc45)c(=O)n(C4CC4)c3n2)cc1 -60.6%
COCCNc1ncnc2ccc(-c3cccc(NS(C)(=O)=O)c3)cc12 -67.4%
c1csc(CNc2ncnc3ccc(-c4ccoc4)cc23)c1 -77.8%
COc1ncc2nc(-c3ccc(F)cc3)c(=O)n(C)c2n1 -73.5%
COc1cccc(Cn2c(=O)c(-c3cccs3)nc3cnc(N(C)C)nc32)c1 -56.6%
COc1ccccc1CCn1c(=O)c(-c2cccc(F)c2)nc2cncnc21 -79.3%
CN(C)c1ncnc2ccc(-c3ccoc3)cc12 -54.7%
CCNc1ncc2nc(-c3cn(C)c4ccccc34)c(=O)n(C)c2n1 -48.2%
CN1CCN(c2ncc3nc(-c4cccc(C#N)c4)c(=O)n(Cc4ccc(F)cc4)c3n2)CC1 -75.4%
COc1ccc(Oc2ncc3nc(-c4ccc(OC)cc4)c(=O)n(C)c3n2)cc1 -54.3%

Molecular target: Cytochrome P450 2C19 (Homo sapiens) (UniProt P33261)
Sequence (P33261 whole entry, looked up): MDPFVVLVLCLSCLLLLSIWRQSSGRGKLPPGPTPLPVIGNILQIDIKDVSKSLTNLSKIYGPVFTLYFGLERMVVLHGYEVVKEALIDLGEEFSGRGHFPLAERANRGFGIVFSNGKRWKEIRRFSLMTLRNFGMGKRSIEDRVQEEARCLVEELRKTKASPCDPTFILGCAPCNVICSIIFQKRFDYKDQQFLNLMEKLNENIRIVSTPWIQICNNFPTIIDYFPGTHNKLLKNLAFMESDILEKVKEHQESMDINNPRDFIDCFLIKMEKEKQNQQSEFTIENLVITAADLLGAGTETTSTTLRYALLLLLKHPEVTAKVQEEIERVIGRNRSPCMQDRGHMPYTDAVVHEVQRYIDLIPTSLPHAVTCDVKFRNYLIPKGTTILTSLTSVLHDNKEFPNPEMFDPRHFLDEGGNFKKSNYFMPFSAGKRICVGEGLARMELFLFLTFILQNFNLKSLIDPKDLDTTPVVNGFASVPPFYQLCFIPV
Assay: qHTS Assay for Inhibitors and Substrates of Cytochrome P450 2C19 (AID 899; active means well fitted curve in the direction sought with a large enough effect; an effect the other way counts as inactive or inconclusive; further: nearly all actives have a fitted effect of over 60% in size; further: potency means the concentration at half of the fitted maximal effect; on activity, negative = inhibition: on the % scale 0 is the no-effect control and ±100 the full control effect)
Details: recombinant CYP2C19, luciferin-H EGE luminescence; series mostly up to 57.1 µM; activity, negative = inhibition: at the top concentration
How it was run: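 Reactions contain 5nM enzyme, 10uM Luciferin-H EGE (KM) and 50mM KPO4; compound preincubates 10 min at 37C, NADPH regeneration starts turnover for 60 min. Luminescence after detection reagent gives activity.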

Potency, active:
Cc1ccccc1-c1nccc(NCc2cccs2)n1 3.98 µM
Cc1ccccc1-c1ccc2ncnc(NC3CC3)c2c1 1.26 µM
c1csc(CNc2ncnc3ccc(-c4ccoc4)cc23)c1 6.31 µM

activity, negative = inhibition, inactive:
CS(=O)(=O)Nc1cccc(-c2ccc3ncnc(NC4CC4)c3c2)c1 15.5%

System: not listed separately
Assay: qHTS Assay for Identification of Small Molecule Agonists for Hypoxia Response Element Signaling Pathway (AID 914; active means well fitted activation curve with a large enough effect in the signal ratio, with a control signal flat, not every such curve was filed as active; the % refers to the signal ratio; further: potency means the concentration at half of the fitted maximal effect; on activation: % of control where 0% means no effect)
Details: ME-180 (cervical carcinoma) HRE-bla reporter, beta-lactamase ratio, CoCl2, 17 h; activation: hits give high values
How it was run: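 AC50 values come from titration-series %Activity, taken as the 460/530nm ratio of CCF4 fluorescence (excitation 405nm). CellSensor HRE-bla ME-180 cells were treated 17 hours at 37 C with compound plus an EC50 level of CoCl2.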

Potency, active:
CN1CCN(c2ncc3nc(-c4ccc(F)cc4)c(=O)n(Cc4cccs4)c3n2)CC1 3.16 µM
Cn1c(=O)c(-c2cccs2)nc2cnc(N3CCNCC3)nc21 3.16 µM
COc1ccc(-n2c(=O)c(-c3ccc(F)cc3)nc3cnc(N4CCOCC4)nc32)cc1 3.16 µM
COc1ncc2nc(-c3ccc(F)cc3)c(=O)n(C)c2n1 3.16 µM
COCCn1c(=O)c(-c2ccc(Cl)cc2)nc2cnc(Nc3ccccc3)nc21 2.51 µM
CN1CCN(c2ncc3nc(-c4cccc(C#N)c4)c(=O)n(Cc4ccc(F)cc4)c3n2)CC1 3.16 µM

activation, inactive:
CN1CCN(c2ncc3nc(CCc4ccccc4)c(=O)n(C4CC4)c3n2)CC1 -5.15%
COc1ccccc1CCn1c(=O)c(-c2cccc(F)c2)nc2cncnc21 -1.08%

System: not listed separately
Assay: qHTS Assay for Lipid Storage Modulators (AID 1519); further: on the % scale 0 is the no-effect control and ±100 the full control effect
Details: Drosophila S3 cells, BODIPY lipid droplet/cell ratio, laser cytometry; at 57.5 µM (top of the series); cells loaded with oleic acid
How it was run: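 Cells seeded at 5,000 per well were treated with compounds over a concentration series and loaded with oleic acid (400 uM, as added). Lipid droplet fluorescence (488 nm excitation, 500-530 nm channel) was read by laser-scanning cytometry and normalized to 20 uM Triacsin C.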

Activity change, negative = inhibition, inactive:
Cc1ccccc1-c1nccc(NCc2cccs2)n1 6.73%
CN1CCN(c2ncc3nc(-c4ccc(F)cc4)c(=O)n(Cc4cccs4)c3n2)CC1 -3.43%
COc1ccc(-c2nc3cnc(N4CCN(C)CC4)nc3n(Cc3cccs3)c2=O)cc1 1.59%
FC(F)(F)c1ccccc1-c1nc(NCCN2CCOCC2)c2ccccc2n1 4.77%
COc1ccc(-c2nc3cnc(Oc4cccc(Cl)c4)nc3n(C3CC3)c2=O)cc1 -3.67%
N#CCCn1c(=O)c(-c2ccc(F)cc2)nc2cnc(N3CCOCC3)nc21 3.46%
Cn1c(=O)c(-c2cccs2)nc2cnc(N3CCNCC3)nc21 4.59%
CS(=O)(=O)Nc1cccc(-c2ccc3ncnc(NC4CC4)c3c2)c1 -3.87%
CN1CCN(c2ncc3nc(CCc4ccccc4)c(=O)n(C4CC4)c3n2)CC1 1.8%
COCCn1c(=O)cnc2cnc(Nc3ccccc3)nc21 -9%
Cc1ccccc1-c1ccc2ncnc(NC3CC3)c2c1 -3.61%
c1cncc(CNc2ncncc2-c2cccnc2)c1 2.51%
Clc1ccccc1-c1nccc(NCc2cccs2)n1 7.3%
O=c1c(-c2ccc(F)cc2)nc2cnc(Oc3ccccc3)nc2n1Cc1cccs1 -20.3%
FC(F)(F)c1ccccc1-c1nc(NCc2cccs2)c2ccccc2n1 2.3%
COc1ccc(Oc2ncc3nc(-c4cn(C)c5ccccc45)c(=O)n(C4CC4)c3n2)cc1 2.32%
COc1ccc(-n2c(=O)c(-c3ccc(F)cc3)nc3cnc(N4CCOCC4)nc32)cc1 4.12%
CC(=O)NCCNc1ncnc2ccc(-c3ccoc3)cc12 1.77%
COCCNc1ncnc2ccc(-c3cccc(NS(C)(=O)=O)c3)cc12 1.59%
c1csc(CNc2ncnc3ccc(-c4ccoc4)cc23)c1 -0.111%
Cc1ccccc1-c1cc(N2CCN(C)CC2)ncn1 -4.37%
c1nc(NC2CCNCC2)c2cc(-c3ccoc3)ccc2n1 0.0897%
COc1ncc2nc(-c3ccc(F)cc3)c(=O)n(C)c2n1 7.5%
COCCn1c(=O)c(-c2ccc(Cl)cc2)nc2cnc(Nc3ccccc3)nc21 3.97%
CN1CCN(c2ncc3nc(-c4ccc(Cl)cc4)c(=O)n(-c4ccccc4)c3n2)CC1 4.1%
CN1CCN(c2ccnc(-c3ccoc3)n2)CC1 0.402%
COc1cccc(Cn2c(=O)c(-c3cccs3)nc3cnc(N(C)C)nc32)c1 3.91%
Cc1nc2cnc(OCc3ccccc3)nc2n(C)c1=O 7.08%
COc1ccccc1CCn1c(=O)c(-c2cccc(F)c2)nc2cncnc21 6.88%
CN(C)c1ncnc2ccc(-c3ccoc3)cc12 1.41%
COc1cccc(Nc2ncc3nc(CCc4ccccc4)c(=O)n(C)c3n2)c1 -10%
COCCNc1ncnc2ccc(-c3ccccc3C)cc12 -6.26%
COc1ccc(-c2nc3cnc(Oc4ccccc4)nc3n(CCC#N)c2=O)cc1 1.13%
COc1cccc(Nc2ncc3nc(-c4ccc(Cl)cc4)c(=O)n(C4CC4)c3n2)c1 -3.5%
CCNc1ncc2nc(-c3cn(C)c4ccccc34)c(=O)n(C)c2n1 8.66%
CN1CCN(c2ncc3nc(-c4cccc(C#N)c4)c(=O)n(Cc4ccc(F)cc4)c3n2)CC1 -3.63%
COc1ccc(Oc2ncc3nc(-c4ccc(OC)cc4)c(=O)n(C)c3n2)cc1 2.79%
Cc1nc2cnc(N3CCOCC3)nc2n(C[C@H]2CCCO2)c1=O 3.62%
COc1cccc(Cn2c(=O)c(-c3ccc(F)cc3)nc3cnc(OC)nc32)c1 7.13%
